Data: the supplement of paper PMC10849652
Of roughly 7,900 targets only a part is listed; those with a hit were picked by preference. About 0.6% of all pairs of compound and target were hits.

Columns and labels:
Assay in all cases: log2 fold change, soluble protein after heating vs DMSO (PISA); higher = thermal stabilisation; K562 cells, 10 uM, 30 min; active = over 0.2 and 3.5 SD of the protein, either way, in both replicates (recomputed)
[1] = compound: Cc1ccc(NC(=O)c2ccc(CN3CC[C@H](N(C)C)C3)c(C(F)(F)F)c2)cc1Nc1nccc(-c2cncnc2)n1 [bafetinib]
Outline: (§1)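 Soluble protein was quantified by TMTpro 16plex LC-MS/MS after channel sums were equalised. It was obtained as the supernatant after 21,000xg for 90 min from pooled aliquots of K562 cells (2×10^6 cells/mL, 10 μM compound, 30 min) heated for 3 min across 48°C-58°C and extracted in PBS with 0.5% NP-40 at 4°C. Thermal stability values are relative to control samples and come from duplicates. They are given as log2 fold changes.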

[2] = compound: Cc1cccc(CC(=O)N2CCc3c2ccc(-c2cn(C)c4ncnc(N)c24)c3F)n1
Outline: as §1

[3] = compound: Cc1cn(-c2cc(NC(=O)c3ccc(C)c(Nc4nccc(-c5cccnc5)n4)c3)cc(C(F)(F)F)c2)cn1 [nilotinib]
Outline: as §1

[4] = compound: Cc1nc(Nc2n[nH]c3c2CN(C(=O)N[C@H](CN(C)C)c2ccccc2)C3(C)C)c2sccc2n1
Outline: as §1

[5] = compound: Cc1nc(Nc2ncc(C(=O)Nc3c(C)cccc3Cl)s2)cc(N2CCN(CCO)CC2)n1 [dasatinib]
Outline: as §1

[6] = compound: Cc1ncc(-c2ccnc(Nc3ccc(S(C)(=O)=O)cc3)n2)n1C(C)C
Outline: as §1

[7] = compound: Cn1cc(-c2ccc3c(c2)CCN3C(=O)Cc2cccc(C(F)(F)F)c2)c2c(N)ncnc21
Outline: as §1

[8] = compound: Cn1cc(-c2ccc3nnc(C(F)(F)c4ccc5ncccc5c4)n3n2)cn1
Outline: as §1

[9] = compound: Cn1cncc1[C@@](N)(c1ccc(Cl)cc1)c1ccc2c(c1)c(-c1cccc(Cl)c1)cc(=O)n2C [tipifarnib]
Outline: as §1

[10] = compound: FC(F)(F)c1ccc(/C=C/c2nc(COc3ccc(CCCCn4ccnn4)cc3)co2)cc1 [mubritinib]
Outline: as §1

[11] = compound: NC(=O)Nc1cc(-c2cccc(F)c2)sc1C(=O)N[C@H]1CCCNC1
Outline: as §1

[12] = compound: NC(=O)c1cnc(N[C@@H]2CCCC[C@@H]2N)nc1Nc1cccc(-n2nccn2)c1
Outline: as §1

[13] = compound: NC1(c2ccc(-c3nc4ccn5c(=O)[nH]nc5c4cc3-c3ccccc3)cc2)CCC1
Outline: as §1

[14] = compound: NCC(=O)Nc1ccc(-n2nc(C(F)(F)F)cc2-c2ccc3c(ccc4ccccc43)c2)cc1
Outline: as §1

[15] = compound: Nc1ccccc1NC(=O)c1ccc(CNC(=O)OCc2cccnc2)cc1 [entinostat]
Outline: as §1

[16] = compound: O=C(CCCCCCC(=O)Nc1ccccc1)NO [vorinostat]
Outline: as §1

[17] = compound: O=C(CCCCCCNC(=O)c1cnc(N(c2ccccc2)c2ccccc2Cl)nc1)NO [citarinostat]
Outline: as §1

[18] = compound: O=C(O)c1ccc2c(c1)nc(Nc1cccc(Cl)c1)c1ccncc12 [silmitasertib]
Outline: as §1

[19] = compound: O=C1NC(=O)C(c2cnc3ccccn23)=C1c1cn2c3c(cc(F)cc13)CN(C(=O)N1CCCCC1)CC2
Outline: as §1

[20] = compound: c1cc(OCCN2CCCCC2)cc(-c2n[nH]c3ccc(-c4nnc[nH]4)cc23)c1
Outline: as §1

Chain of UniProt P85037 (P85037 whole entry, looked up): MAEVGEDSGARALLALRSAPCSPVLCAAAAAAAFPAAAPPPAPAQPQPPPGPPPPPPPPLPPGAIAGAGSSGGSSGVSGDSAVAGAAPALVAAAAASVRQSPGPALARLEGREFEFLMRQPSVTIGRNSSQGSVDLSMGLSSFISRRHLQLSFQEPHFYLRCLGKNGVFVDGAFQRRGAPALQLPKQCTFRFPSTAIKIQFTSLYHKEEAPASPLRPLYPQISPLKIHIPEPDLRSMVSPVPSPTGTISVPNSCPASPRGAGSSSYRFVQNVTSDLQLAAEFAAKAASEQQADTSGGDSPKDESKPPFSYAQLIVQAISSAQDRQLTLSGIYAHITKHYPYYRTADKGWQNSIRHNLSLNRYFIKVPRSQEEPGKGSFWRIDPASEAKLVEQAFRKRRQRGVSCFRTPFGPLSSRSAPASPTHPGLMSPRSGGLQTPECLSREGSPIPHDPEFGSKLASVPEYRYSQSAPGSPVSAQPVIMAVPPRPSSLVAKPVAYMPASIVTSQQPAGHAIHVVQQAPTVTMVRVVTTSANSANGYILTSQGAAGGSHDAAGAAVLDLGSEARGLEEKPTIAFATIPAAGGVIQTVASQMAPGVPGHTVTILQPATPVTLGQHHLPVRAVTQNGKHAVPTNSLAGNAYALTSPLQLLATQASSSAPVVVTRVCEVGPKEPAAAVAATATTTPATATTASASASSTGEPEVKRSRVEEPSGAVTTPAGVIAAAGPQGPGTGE
Chain of UniProt P21333 (P21333 whole entry, looked up): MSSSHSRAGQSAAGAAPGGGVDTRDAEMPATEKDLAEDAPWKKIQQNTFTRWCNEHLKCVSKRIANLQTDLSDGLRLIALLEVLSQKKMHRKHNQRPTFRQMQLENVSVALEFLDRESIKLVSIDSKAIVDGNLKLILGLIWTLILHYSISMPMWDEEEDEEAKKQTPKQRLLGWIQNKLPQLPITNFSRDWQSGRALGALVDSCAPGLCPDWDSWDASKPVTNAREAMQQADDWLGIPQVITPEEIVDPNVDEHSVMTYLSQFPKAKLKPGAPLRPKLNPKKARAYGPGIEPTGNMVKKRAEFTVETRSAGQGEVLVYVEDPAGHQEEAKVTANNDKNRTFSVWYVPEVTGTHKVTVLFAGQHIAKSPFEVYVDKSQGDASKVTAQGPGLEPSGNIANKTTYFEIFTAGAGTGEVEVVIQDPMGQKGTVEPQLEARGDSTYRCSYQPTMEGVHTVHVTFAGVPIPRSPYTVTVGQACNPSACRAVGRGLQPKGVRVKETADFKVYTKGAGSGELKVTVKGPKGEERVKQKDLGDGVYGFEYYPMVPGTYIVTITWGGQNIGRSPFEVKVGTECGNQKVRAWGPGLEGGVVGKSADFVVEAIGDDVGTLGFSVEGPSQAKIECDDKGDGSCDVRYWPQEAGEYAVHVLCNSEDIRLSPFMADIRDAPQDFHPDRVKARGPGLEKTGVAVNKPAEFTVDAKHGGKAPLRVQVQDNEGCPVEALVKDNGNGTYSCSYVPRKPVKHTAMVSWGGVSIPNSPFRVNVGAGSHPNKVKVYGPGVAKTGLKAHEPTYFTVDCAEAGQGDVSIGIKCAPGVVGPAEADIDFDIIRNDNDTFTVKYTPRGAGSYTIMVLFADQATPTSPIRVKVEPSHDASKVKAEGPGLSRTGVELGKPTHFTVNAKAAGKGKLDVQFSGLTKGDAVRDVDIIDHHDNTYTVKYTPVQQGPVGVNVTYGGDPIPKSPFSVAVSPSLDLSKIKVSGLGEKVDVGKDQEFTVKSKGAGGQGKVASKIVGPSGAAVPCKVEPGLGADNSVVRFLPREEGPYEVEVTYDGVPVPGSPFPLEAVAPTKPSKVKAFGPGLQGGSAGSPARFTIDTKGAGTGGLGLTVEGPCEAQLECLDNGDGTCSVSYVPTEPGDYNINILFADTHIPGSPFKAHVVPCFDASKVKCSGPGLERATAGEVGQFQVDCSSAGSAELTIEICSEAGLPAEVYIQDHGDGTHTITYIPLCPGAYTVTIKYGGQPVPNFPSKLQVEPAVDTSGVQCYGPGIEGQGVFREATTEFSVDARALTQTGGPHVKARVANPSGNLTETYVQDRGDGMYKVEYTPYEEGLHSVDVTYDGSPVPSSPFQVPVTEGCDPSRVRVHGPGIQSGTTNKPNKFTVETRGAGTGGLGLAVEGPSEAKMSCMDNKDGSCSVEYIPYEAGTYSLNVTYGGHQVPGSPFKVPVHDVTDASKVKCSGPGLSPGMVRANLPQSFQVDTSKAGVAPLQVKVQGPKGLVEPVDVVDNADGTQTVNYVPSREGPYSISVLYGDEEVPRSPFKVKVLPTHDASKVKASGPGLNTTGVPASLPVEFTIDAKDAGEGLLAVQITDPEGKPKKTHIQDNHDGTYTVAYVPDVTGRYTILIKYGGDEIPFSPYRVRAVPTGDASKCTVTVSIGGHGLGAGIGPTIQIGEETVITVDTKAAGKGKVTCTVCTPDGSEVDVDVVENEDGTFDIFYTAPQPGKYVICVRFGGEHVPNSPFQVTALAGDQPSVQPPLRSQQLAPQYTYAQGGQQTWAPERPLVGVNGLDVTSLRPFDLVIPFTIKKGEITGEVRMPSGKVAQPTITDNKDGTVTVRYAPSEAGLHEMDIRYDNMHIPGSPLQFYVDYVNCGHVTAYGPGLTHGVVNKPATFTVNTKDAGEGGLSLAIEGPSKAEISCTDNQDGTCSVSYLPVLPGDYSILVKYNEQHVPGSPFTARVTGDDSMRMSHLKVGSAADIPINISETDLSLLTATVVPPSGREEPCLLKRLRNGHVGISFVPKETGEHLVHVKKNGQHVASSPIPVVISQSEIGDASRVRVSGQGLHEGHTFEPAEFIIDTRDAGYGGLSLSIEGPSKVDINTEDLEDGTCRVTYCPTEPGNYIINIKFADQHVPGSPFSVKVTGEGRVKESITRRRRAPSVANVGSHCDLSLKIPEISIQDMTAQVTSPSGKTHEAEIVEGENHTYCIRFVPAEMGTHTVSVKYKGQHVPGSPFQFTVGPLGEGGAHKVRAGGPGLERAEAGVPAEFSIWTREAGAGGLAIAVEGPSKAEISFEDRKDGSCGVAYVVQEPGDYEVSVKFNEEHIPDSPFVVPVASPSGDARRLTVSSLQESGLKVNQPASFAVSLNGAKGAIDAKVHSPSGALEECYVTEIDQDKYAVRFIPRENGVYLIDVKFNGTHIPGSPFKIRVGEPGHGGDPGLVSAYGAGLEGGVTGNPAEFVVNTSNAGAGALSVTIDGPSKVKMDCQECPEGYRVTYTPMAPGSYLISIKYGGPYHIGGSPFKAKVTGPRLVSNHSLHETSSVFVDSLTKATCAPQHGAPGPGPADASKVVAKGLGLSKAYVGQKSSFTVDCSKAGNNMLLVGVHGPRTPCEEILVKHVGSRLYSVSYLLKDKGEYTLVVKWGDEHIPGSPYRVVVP
Chain of UniProt Q8TEQ6 (Q8TEQ6 whole entry, looked up): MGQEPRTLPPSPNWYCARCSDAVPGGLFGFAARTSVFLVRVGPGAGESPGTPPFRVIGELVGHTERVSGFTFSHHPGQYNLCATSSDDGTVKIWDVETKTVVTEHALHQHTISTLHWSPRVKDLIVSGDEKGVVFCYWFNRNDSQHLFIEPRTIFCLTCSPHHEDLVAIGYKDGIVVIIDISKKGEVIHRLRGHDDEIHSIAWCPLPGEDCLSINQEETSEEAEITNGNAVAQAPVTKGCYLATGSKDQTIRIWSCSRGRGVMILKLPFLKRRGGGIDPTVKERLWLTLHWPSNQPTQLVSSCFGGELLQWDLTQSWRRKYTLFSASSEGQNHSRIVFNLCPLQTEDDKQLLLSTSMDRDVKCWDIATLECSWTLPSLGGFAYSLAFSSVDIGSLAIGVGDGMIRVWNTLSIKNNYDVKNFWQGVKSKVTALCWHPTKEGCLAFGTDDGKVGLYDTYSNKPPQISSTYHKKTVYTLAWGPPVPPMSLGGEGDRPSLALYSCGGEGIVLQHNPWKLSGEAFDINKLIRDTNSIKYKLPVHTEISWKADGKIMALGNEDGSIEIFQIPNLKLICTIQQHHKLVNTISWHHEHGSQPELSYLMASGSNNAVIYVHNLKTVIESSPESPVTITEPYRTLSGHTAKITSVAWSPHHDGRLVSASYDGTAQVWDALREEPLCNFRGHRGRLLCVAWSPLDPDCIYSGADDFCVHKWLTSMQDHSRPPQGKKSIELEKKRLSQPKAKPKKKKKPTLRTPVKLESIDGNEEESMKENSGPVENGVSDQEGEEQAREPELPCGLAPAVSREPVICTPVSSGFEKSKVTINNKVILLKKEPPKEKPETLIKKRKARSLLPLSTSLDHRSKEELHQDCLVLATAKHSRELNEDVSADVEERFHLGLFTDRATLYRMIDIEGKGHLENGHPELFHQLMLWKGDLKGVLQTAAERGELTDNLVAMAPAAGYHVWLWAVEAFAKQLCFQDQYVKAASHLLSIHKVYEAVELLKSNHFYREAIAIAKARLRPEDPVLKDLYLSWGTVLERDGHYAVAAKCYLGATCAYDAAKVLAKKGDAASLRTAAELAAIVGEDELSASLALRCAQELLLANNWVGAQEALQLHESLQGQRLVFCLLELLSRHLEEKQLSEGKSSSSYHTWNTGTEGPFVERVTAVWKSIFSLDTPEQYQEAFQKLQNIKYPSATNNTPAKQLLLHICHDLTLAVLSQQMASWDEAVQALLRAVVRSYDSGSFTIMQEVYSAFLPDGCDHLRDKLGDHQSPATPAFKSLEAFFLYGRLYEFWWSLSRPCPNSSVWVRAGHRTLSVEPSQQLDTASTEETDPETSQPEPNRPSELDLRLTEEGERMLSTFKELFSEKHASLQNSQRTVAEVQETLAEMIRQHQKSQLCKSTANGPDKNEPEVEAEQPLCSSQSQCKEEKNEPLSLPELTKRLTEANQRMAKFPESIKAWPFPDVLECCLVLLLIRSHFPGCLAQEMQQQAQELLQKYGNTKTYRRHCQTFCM
Chain of UniProt P0CL80 (P0CL80 whole entry, looked up): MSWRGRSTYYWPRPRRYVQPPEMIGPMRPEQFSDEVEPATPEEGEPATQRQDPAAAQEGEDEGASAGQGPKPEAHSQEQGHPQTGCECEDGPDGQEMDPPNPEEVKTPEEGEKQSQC

| Target | log2 fold change [1] | log2 fold change [2] | log2 fold change [3] | log2 fold change [4] | log2 fold change [5] | log2 fold change [6] | log2 fold change [7] | log2 fold change [8] | log2 fold change [9] | log2 fold change [10] | log2 fold change [11] | log2 fold change [12] | log2 fold change [13] | log2 fold change [14] | log2 fold change [15] | log2 fold change [16] | log2 fold change [17] | log2 fold change [18] | log2 fold change [19] | log2 fold change [20] |
| --- | --- | --- | --- | --- | --- | --- | --- | --- | --- | --- | --- | --- | --- | --- | --- | --- | --- | --- | --- | --- |
| GTF2B (UniProt Q00403) | -0.005 (inactive) | 0.139 (inactive) | -0.134 (inactive) | -0.13 (inactive) | -0.247 (inactive) | 0.006 (inactive) | 0.031 (inactive) | 0.102 (inactive) | -0.082 (inactive) | 0.007 (inactive) | -0.009 (inactive) | -0.08 (inactive) | -0.172 (inactive) | -0.056 (inactive) | 0.047 (inactive) | 0.211 (inactive) | 0.037 (inactive) | 0.005 (inactive) | -0.156 (inactive) | 0.022 (inactive) |
| GAGE12F (UniProt P0CL80) | -0.092 (inactive) | -0.284 (active) | 0.052 (inactive) | -0.085 (inactive) | 0.009 (inactive) | -0.015 (inactive) | -0.004 (inactive) | -0.035 (inactive) | 0.053 (inactive) | 0.085 (inactive) | 0.029 (inactive) | -0.013 (inactive) | 0.083 (inactive) | -0.059 (inactive) | 0.031 (inactive) | 0.024 (inactive) | 0 (inactive) | 0.01 (inactive) | 0.021 (inactive) | -0.08 (inactive) |
| FOXK1 (UniProt P85037) | 0.03 (inactive) | 0.052 (inactive) | 0.487 (inactive) | -0.816 (inactive) | 0.128 (inactive) | -1.19 (active) | 0.312 (inactive) | 0.184 (inactive) | 0.008 (inactive) | 0.03 (inactive) | 0.497 (inactive) | 0.201 (inactive) | 0.38 (inactive) | 0.096 (inactive) | 0 (inactive) | -0.15 (inactive) | 0.023 (inactive) | 0.512 (inactive) | -1.33 (active) | -0.031 (inactive) |
| GNB2 (UniProt P62879) | 0.12 (inactive) | -0.002 (inactive) | 0.077 (inactive) | -0.018 (inactive) | 0.057 (inactive) | -0.012 (inactive) | 0.028 (inactive) | -0.032 (inactive) | 0.003 (inactive) | -0.028 (inactive) | -0.073 (inactive) | -0.012 (inactive) | 0.022 (inactive) | -0.014 (inactive) | -0.037 (inactive) | -0.047 (inactive) | -0.01 (inactive) | 0.028 (inactive) | -0.075 (inactive) | -0.049 (inactive) |
| FLNA (UniProt P21333) | 0.011 (inactive) | 0.059 (inactive) | -0.056 (inactive) | -0.025 (inactive) | -0.158 (inactive) | 0.059 (inactive) | -0.053 (inactive) | 0.007 (inactive) | -0.176 (inactive) | 0.112 (inactive) | -0.069 (inactive) | -0.069 (inactive) | -0.093 (inactive) | -0.072 (inactive) | 0.042 (inactive) | 0.061 (inactive) | 0.062 (inactive) | 0.11 (inactive) | -0.002 (inactive) | -0.032 (inactive) |
| HIKESHI (UniProt Q53FT3) | -0.003 (inactive) | 0.02 (inactive) | -0.062 (inactive) | 0.018 (inactive) | 0.079 (inactive) | 0.009 (inactive) | 0.043 (inactive) | 0.065 (inactive) | -0.043 (inactive) | 0.025 (inactive) | 0 (inactive) | -0.045 (inactive) | -0.046 (inactive) | -0.053 (inactive) | -0.003 (inactive) | -0.05 (inactive) | 0.021 (inactive) | 0.002 (inactive) | 0.026 (inactive) | -0.056 (inactive) |
| GAPVD1 isoform 6 (UniProt Q14C86) | 0.023 (inactive) | 0.072 (inactive) | -0.09 (inactive) | -0.092 (inactive) | -0.15 (inactive) | -0.017 (inactive) | -0.043 (inactive) | -0.016 (inactive) | -0.135 (inactive) | 0.028 (inactive) | 0.009 (inactive) | -0.077 (inactive) | -0.139 (inactive) | -0.073 (inactive) | 0.049 (inactive) | 0.063 (inactive) | 0.087 (inactive) | 0.124 (inactive) | 0.003 (inactive) | -0.048 (inactive) |
| GLA (UniProt P06280) | -0.529 (active) | -0.051 (inactive) | 0.021 (inactive) | -0.007 (inactive) | -0.039 (inactive) | -0.04 (inactive) | 0.005 (inactive) | 0.03 (inactive) | 0.064 (inactive) | 0.035 (inactive) | 0.04 (inactive) | -0.049 (inactive) | -0.143 (inactive) | -0.066 (inactive) | -0.034 (inactive) | 0.056 (inactive) | 0.027 (inactive) | -0.03 (inactive) | -0.036 (inactive) | 0.029 (inactive) |
| GYG1 (UniProt P46976) | 0.237 (inactive) | 0.035 (inactive) | 0.635 (active) | -0.012 (inactive) | 0.052 (inactive) | -0.297 (inactive) | -0.06 (inactive) | -0.11 (inactive) | -0.009 (inactive) | -0.104 (inactive) | 0.012 (inactive) | -0.017 (inactive) | 0.075 (inactive) | 0.134 (inactive) | -0.019 (inactive) | -0.056 (inactive) | -0.011 (inactive) | 0.049 (inactive) | 0.037 (inactive) | -0.057 (inactive) |
| GALC (UniProt P54803) | -0.507 (active) | 0.084 (inactive) | 0.008 (inactive) | 0.045 (inactive) | 0.096 (inactive) | 0.01 (inactive) | 0.004 (inactive) | 0.065 (inactive) | 0.126 (inactive) | -0.005 (inactive) | 0.015 (inactive) | 0.016 (inactive) | -0.165 (inactive) | 0.001 (inactive) | -0.012 (inactive) | -0.138 (inactive) | 0.017 (inactive) | 0.042 (inactive) | 0 (inactive) | 0.096 (inactive) |
| GLUD2 (UniProt P49448) | 0.234 (inactive) | 0.02 (inactive) | 0.478 (active) | 0.21 (inactive) | -0.021 (inactive) | -0.031 (inactive) | 0.265 (active) | -0.028 (inactive) | 0.079 (inactive) | 0.041 (inactive) | -0.086 (inactive) | -0.03 (inactive) | -0.006 (inactive) | 0.027 (inactive) | -0.053 (inactive) | -0.051 (inactive) | -0.07 (inactive) | -0.136 (inactive) | -0.008 (inactive) | -0.017 (inactive) |
| GEMIN5 (UniProt Q8TEQ6) | 0.015 (inactive) | 0.065 (inactive) | -0.046 (inactive) | -0.315 (active) | -0.099 (inactive) | -0.127 (inactive) | 0.006 (inactive) | -0.021 (inactive) | -0.049 (inactive) | 0.043 (inactive) | -0.011 (inactive) | -0.018 (inactive) | -0.133 (inactive) | -0.015 (inactive) | 0.029 (inactive) | -0.046 (inactive) | -0.065 (inactive) | 0.009 (inactive) | -0.057 (inactive) | -0.034 (inactive) |
| GTF2H3 (UniProt Q13889) | -0.009 (inactive) | 0.058 (inactive) | 0.041 (inactive) | 0 (inactive) | 0.024 (inactive) | -0.064 (inactive) | -0.113 (inactive) | -0.02 (inactive) | -0.025 (inactive) | 0.023 (inactive) | -0.133 (inactive) | -0.152 (inactive) | 0.12 (inactive) | -0.063 (inactive) | 0.141 (inactive) | 0.037 (inactive) | -0.049 (inactive) | -0.004 (inactive) | -0.041 (inactive) | -0.015 (inactive) |
| HBZ (UniProt P02008) | -0.013 (inactive) | 0.037 (inactive) | 0.018 (inactive) | 0.011 (inactive) | 0.073 (inactive) | -0.008 (inactive) | 0.137 (inactive) | 0.282 (inactive) | -0.183 (inactive) | 0.049 (inactive) | 0.03 (inactive) | -0.042 (inactive) | 0 (inactive) | 0.026 (inactive) | 0.059 (inactive) | -0.022 (inactive) | 0.027 (inactive) | -0.019 (inactive) | -0.055 (inactive) | -0.018 (inactive) |
| HLTF (UniProt Q14527) | -0.003 (inactive) | 0.017 (inactive) | 0.099 (inactive) | -0.193 (inactive) | -0.035 (inactive) | 0.015 (inactive) | -0.035 (inactive) | -0.01 (inactive) | 0.007 (inactive) | 0.051 (inactive) | -0.025 (inactive) | 0.037 (inactive) | -0.067 (inactive) | -0.043 (inactive) | 0.069 (inactive) | -0.012 (inactive) | 0.008 (inactive) | -0.095 (inactive) | -0.073 (inactive) | -0.101 (inactive) |
| HSPA8 (UniProt E9PK54) | 0.096 (inactive) | -0.069 (inactive) | -0.105 (inactive) | -0.011 (inactive) | 0.011 (inactive) | 0.072 (inactive) | -0.409 (active) | 0.062 (inactive) | 0.227 (inactive) | 0.024 (inactive) | 0.015 (inactive) | 0.023 (inactive) | -0.071 (inactive) | -0.136 (inactive) | 0.061 (inactive) | -0.064 (inactive) | 0.068 (inactive) | 0.028 (inactive) | 0.093 (inactive) | -0.027 (inactive) |
